# The source made the active and inactive calls. Unless noted, the rule behind the calls is not given here.
# Experiments:
# [1] = tested on: Wnt5a (protein binding on small-molecule microarray); test: Wnt5a binders on small-molecule microarray, primary screen, biophysical, 635/667 nm fluorescence (AID 1142); conditions: 635 nm fluorescence, higher = more signal;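 note: fluorescence read at 667 nm with signal to noise per printed feature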
# [2] = cell viability in Huh7 cells, primary screen, cytotoxicity control for HCV replication inhibitor project, CellTiter-Glo luminescence, basal, 48 h (AID 1143); conditions: Huh7 HCV replicon, higher = more signal, called active from +8 up or from −8 down;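 note: Huh7 hepatoma cells carrying a hepatitis C replication reporter with no stimulus; test concentration not given here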
# [3] = P. aeruginosa biofilm formation inhibitors, primary screen, PAO1 strain, BacTiter-Glo luminescence, LB-PBS (AID 1144); conditions: 12 h, higher = more signal
# [4] = CREB reporter modulators without forskolin, primary screen, cell-based, PC12, CRE-LacZ reporter, unstimulated (AID 1145); conditions: no forskolin, luminescence, 4.5 h, higher = more signal, called active from +8 up or from −8 down
# [5] = CREB reporter modulators under forskolin, primary screen, cell-based, PC12, CRE-LacZ reporter, forskolin-stimulated (AID 1146); conditions: luminescence, 4.5 h, higher = more signal, called active from +8 up or from −8 down;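 note: PC12 cells with 6xCRE LacZ reporter stimulated by forskolin 10 µM; beta-galactosidase reporter signal reflecting CREB driven transcription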
# [6] = molecular target: Streptavidin (Streptomyces avidinii) (UniProt P22629); test: streptavidin binders on small-molecule microarray, primary screen, artefact control for SMM compound annotation, biophysical, 635/667 nm fluorescence (AID 1147); conditions: streptavidin binding, higher = more signal;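 note: signal reflects streptavidin binding to arrayed compounds as a control protein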
# [7] = small-molecule binders of probe aInhba, primary screen, biochemical, small-molecule microarray, 635/667 nm fluorescence (AID 1148); conditions: higher = more signal;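 note: score merges 667nm spot fluorescence with signal-to-noise for antibody binding to printed compounds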
# Torsin-1A (Homo sapiens) [8] = molecular target: Torsin-1A (Homo sapiens) (UniProt O14656); test: torsin A binders from cell lysate, primary screen, small-molecule microarray, wild-type, 635/667 nm (AID 1149); conditions: COS7 hTOR1A-WT lysate, 635 nm fluorescence, higher = more signal
# Torsin-1A (Homo sapiens) [9] = molecular target: Torsin-1A (Homo sapiens) (UniProt O14656); test: small-molecule binders of mutant TOR1A in lysate, primary screen, cell lysate, small-molecule microarray, COS7 lysate, 635/667 nm fluorescence (AID 1150); conditions: COS7 hTOR1A mutant lysate, 635 nm fluorescence, higher = more signal;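 note: score pools 667 nm emission and signal to noise measuring lysate protein binding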
# [10] = tested on: Sonic hedgehog protein (Shh); test: small-molecule binders of Shh protein, primary screen, biochemical, small-molecule microarray, 635/667 nm fluorescence (AID 1151); conditions: small-molecule microarray binding, 635 nm fluorescence; higher = more signal;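 note: Shh protein binding to compounds spotted on small-molecule microarray slides; score combines spot fluorescence intensity with signal-to-noise across triplicate slides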
# [11] = E. coli DRC41 culture turbidity changes, primary screen, E. coli filamentation inducer project, strain DRC41, OD650, 48 h (AID 1152);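 note: E. coli MC1000 strain DRC41 lacking acrAB efflux pump and sulA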; conditions: E. coli DRC41 (acrAB sulA), higher = more signal, called active from +8 up or from −8 down
# [12] = small-molecule binders of probe aLefty1, primary screen, biochemical, small-molecule microarray, 635/667 nm fluorescence (AID 1153); conditions: higher = more signal;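 note: score merges spot fluorescence with signal-to-noise ratio from the scanned slide images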
# [13] = PSAC antagonists in infected red cells, primary screen, cell-based, P. falciparum Indochina, OD700, 1 h (AID 1154); conditions: P. falciparum Indochina infected RBC osmotic lysis, higher = more signal, called active from +8 up or from −8 down
# [14] = PSAC antagonists in infected red cells, primary screen, cell-based, P. falciparum Indochina, OD700, 2 h (AID 1155);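 note: lysis reports solute entry through the parasite surface anion channel PSAC; channel blockers reduce lysis of infected cells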; conditions: P. falciparum Indochina infected erythrocytes, osmotic lysis OD700; higher = more signal, called active from +8 up or from −8 down
# [15] = osmotic lysis modulators in infected erythrocytes, primary screen, PSAC antagonist project, cell-based, P. falciparum Indochina, OD700, 3 h (AID 1156); conditions: higher = more signal, called active from +8 up or from −8 down
# [16] = PSAC antagonists in infected red cells, primary screen, cell-based, P. falciparum Indochina, OD700, 18 h (AID 1157); conditions: P. falciparum Indochina infected erythrocytes, osmotic lysis OD700, 18 h; higher = more signal, called active from +8 up or from −8 down
# [17] = modulators of S6 phosphorylation in cells, primary screen, cell-based, A549, cytoblot, luminescence, serum-stimulated (AID 1158); conditions: A549 phospho-S6 cytoblot, 5 h, higher = more signal;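 note: serum-stimulated A549 lung adenocarcinoma cells; signal is phosphorylated S6 detected by cytoblot immunostaining with HRP secondary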
# [18] = molecular target: NADPH oxidase 2 (Homo sapiens) (UniProt P04839); test: NOX2-dependent H2O2 signal modulators, primary screen, NOX inhibitor project, cell-based, HEK293-NOX2, PMA-stimulated, Amplex Red fluorescence (AID 1159); conditions: 45 min, higher = more signal, called active from +8 up or from −8 down; note: test concentration not given here
# [19] = molecular target: NADPH oxidase 4 (Homo sapiens) (UniProt Q9NPH5); test: NOX4-dependent H2O2 signal modulators, primary screen, NOX inhibitor project, cell-based, HEK293-NOX4, tetracycline-induced, Amplex Red fluorescence (AID 1160); conditions: 45 min, higher = more signal, called active from +8 up or from −8 down
# [20] = molecular target: NADPH oxidase 5 (Homo sapiens) (UniProt Q96PH1); test: NOX5-dependent H2O2 signal modulators, primary screen, NOX inhibitor project, cell-based, HEK293-NOX5, Amplex Red fluorescence (AID 1161); conditions: HEK293-NOX5, ionomycin, 45 min, higher = more signal
# NADPH oxidase 5 (Homo sapiens), sequence (Q96PH1 whole entry, looked up): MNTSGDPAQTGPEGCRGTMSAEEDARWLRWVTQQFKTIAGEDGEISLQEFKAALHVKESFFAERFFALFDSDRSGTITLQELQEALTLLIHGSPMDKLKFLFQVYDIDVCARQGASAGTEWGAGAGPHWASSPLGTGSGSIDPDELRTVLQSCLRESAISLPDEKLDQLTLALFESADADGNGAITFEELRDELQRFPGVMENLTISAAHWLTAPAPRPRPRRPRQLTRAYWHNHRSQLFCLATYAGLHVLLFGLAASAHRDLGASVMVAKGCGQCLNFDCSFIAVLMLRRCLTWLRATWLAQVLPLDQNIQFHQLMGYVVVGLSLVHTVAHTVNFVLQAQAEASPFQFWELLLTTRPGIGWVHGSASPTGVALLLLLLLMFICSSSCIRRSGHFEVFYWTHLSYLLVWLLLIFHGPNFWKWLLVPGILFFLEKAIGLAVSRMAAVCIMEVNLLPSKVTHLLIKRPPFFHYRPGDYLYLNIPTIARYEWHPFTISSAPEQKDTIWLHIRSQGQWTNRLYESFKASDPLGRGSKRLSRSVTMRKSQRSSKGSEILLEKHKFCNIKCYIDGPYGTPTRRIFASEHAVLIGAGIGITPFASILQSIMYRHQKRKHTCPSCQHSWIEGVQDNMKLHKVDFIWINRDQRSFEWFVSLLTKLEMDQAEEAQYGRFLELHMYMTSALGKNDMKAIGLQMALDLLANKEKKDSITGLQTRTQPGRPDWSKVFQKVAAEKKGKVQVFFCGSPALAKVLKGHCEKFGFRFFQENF
# Streptavidin (Streptomyces avidinii), sequence (P22629 whole entry, looked up): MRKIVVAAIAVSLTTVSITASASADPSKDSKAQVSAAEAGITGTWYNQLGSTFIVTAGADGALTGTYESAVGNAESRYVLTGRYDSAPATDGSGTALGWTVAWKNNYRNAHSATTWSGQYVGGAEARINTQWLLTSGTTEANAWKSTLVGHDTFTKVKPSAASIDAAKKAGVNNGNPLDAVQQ
# NADPH oxidase 4 (Homo sapiens), sequence (Q9NPH5 whole entry, looked up): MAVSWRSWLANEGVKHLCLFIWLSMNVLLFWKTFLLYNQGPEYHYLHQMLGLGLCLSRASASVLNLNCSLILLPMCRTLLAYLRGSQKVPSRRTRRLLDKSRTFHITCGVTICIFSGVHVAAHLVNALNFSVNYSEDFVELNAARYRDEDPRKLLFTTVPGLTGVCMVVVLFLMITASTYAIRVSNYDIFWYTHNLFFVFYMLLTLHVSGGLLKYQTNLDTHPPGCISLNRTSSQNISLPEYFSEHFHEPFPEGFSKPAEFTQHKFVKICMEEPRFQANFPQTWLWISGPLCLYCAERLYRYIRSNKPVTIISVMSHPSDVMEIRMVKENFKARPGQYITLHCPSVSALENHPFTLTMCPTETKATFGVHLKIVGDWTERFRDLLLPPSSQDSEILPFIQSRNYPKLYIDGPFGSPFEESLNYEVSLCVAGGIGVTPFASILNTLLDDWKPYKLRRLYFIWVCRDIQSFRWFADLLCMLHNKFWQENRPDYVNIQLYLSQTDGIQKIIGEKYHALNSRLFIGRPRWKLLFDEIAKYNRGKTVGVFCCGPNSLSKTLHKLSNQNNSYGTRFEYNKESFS
# NADPH oxidase 2 (Homo sapiens), sequence (P04839 whole entry, looked up): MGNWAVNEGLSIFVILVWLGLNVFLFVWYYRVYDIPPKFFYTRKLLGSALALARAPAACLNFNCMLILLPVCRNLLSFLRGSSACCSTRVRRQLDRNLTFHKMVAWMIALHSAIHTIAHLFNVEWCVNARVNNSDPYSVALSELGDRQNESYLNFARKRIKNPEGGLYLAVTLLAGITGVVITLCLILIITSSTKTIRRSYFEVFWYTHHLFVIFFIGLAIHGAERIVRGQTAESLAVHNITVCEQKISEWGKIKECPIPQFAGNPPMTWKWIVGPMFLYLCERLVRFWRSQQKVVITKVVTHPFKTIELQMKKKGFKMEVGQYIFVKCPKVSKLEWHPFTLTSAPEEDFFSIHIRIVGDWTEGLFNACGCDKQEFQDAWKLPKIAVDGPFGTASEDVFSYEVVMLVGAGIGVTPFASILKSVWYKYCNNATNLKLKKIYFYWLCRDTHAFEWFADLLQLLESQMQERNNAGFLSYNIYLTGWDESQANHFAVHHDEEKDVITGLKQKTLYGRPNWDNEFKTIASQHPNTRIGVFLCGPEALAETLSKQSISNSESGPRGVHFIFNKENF
# Torsin-1A (Homo sapiens), sequence (O14656 whole entry, looked up): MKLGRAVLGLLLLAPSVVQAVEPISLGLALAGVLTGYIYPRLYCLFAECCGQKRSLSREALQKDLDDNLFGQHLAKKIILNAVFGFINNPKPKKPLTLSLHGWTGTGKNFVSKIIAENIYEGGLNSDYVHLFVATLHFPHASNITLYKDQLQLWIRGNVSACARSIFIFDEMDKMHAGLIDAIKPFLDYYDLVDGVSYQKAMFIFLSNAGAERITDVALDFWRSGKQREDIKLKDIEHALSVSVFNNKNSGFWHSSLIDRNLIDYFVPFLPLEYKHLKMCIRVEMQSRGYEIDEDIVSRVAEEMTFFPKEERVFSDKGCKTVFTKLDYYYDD
SMILES,composite z-score [1],z-score [2],z-score [3],z-score [4],z-score [5],composite z-score [6],composite z-score [7],composite z-score (Torsin-1A (Homo sapiens) [8]),composite z-score (Torsin-1A (Homo sapiens) [9]),composite z-score [10],z-score [11],composite z-score [12],z-score [13],z-score [14],z-score [15],z-score [16],z-score [17],z-score [18],z-score [19],z-score [20]
CCCCN1CC=CC23O[C@@H]4/C=C\CCCOC(=O)C4[C@H]2C(=O)N(CCCO)[C@@H]3C1=O (stereo not given in full),-0.311,0.275 (inactive),0.0302 (inactive),-0.0778 (inactive),0.241 (inactive),-1.3,-0.105,-1.36,-1.64,-0.0567,-0.0884 (inactive),0.0927,0.897 (inactive),0.611 (inactive),-0.746 (inactive),0.0888 (inactive),-0.207,1.59 (inactive),0.593 (inactive),2.02
O=C1O[C@@H](c2ccccc2)[C@@H](c2ccccc2)N2[C@@H](c3ccc(OCCO)cc3)[C@]3(C(=O)Nc4ccc(C#CCCO)cc43)[C@@H](C(=O)NC[C@H](O)c3ccccc3)[C@H]12,0.425,-0.673 (inactive),-0.703 (inactive),-0.141 (inactive),0.119 (inactive),0.477,0.288,0.458,0.652,1.88,0.591 (inactive),0.708,3.19 (inactive),1.4 (inactive),1.53 (inactive),0.688 (inactive),0.136,2.21 (inactive),1.71 (inactive),0.235
[N-]=[N+]=NCc1ccccc1[C@@H]1OC(c2ccc(OCCCO)cc2)=N[C@]1(CCS(=O)(=O)c1ccccc1)C(=O)N1CCOCC1,0.477,-4.07 (inactive),-0.344 (inactive),1.59 (inactive),-1.08 (inactive),1.5,0.351,0.796,0.947,-0.149,1.79 (inactive),0.533,26.1 (active),12.5 (active),3.79 (inactive),0.45 (inactive),1.88,1.21 (inactive),1.18 (inactive),1.2
CCCNC(=O)[C@@H]1c2ccccc2C(=O)N(Cc2ccccc2OC)[C@H]1c1ccc(CO)cc1,0.304,-0.67 (inactive),0.376 (inactive),0.001 (inactive),-0.312 (inactive),0.867,-0.0066,-0.3,0.889,1.52,0.0817 (inactive),-0.0011,2.32 (inactive),0.117 (inactive),0.297 (inactive),0.0117 (inactive),-0.439,0.802 (inactive),0.998 (inactive),0.686
COC(=O)c1c(CC[C@@H](CO)NC(=O)N[C@H](Cc2ccccc2)Cn2cc(-c3ccccn3)nn2)oc(C(C)=O)c1C(=O)OC,-0.293,-0.105 (inactive),0.542 (inactive),0.367 (inactive),0.453 (inactive),0.946,-0.105,0.813,0.0502,0.248,-0.72 (inactive),-0.194,27.1 (active),12.7 (active),0.729 (inactive),1.41 (inactive),0.032,-1.52 (inactive),0.594 (inactive),1.24
COCCCNC(=O)[C@@]1(Cc2ccccc2CN=[N+]=[N-])N=C(c2ccc(OCCCO)cc2)O[C@H]1c1ccccc1CN=[N+]=[N-],1.08,-5.48 (inactive),-1.5 (inactive),0.76 (inactive),-1.68 (inactive),0.521,-0.0195,0.0552,0.511,-0.933,1.16 (inactive),0.123,31.4 (active),48.5 (active),2.97 (inactive),26.4 (active),2.88,-3.05 (inactive),-0.796 (inactive),-1.91
CC(C)Cc1ccc(CN2CC[C@@H](N)C2)cc1,-0.544,-3.26 (inactive),-1.53 (inactive),-0.688 (inactive),1.52 (inactive),-1.27,-0.0357,-1.79,-0.677,-0.0963,-3.85 (inactive),-0.0969,0.483 (inactive),0.933 (inactive),-0.285 (inactive),0.525 (inactive),0.412,-0.0323 (inactive),-0.535 (inactive),-1.29
Cc1c(NC(=O)/C(C#N)=C/c2cccc([N+](=O)[O-])c2)c(=O)n(-c2ccccc2)n1C,0.233,-3.67 (inactive),-1.97 (inactive),-0.554 (inactive),-1.47 (inactive),0.891,-0.0774,0.659,1.12,0.478,0.969 (inactive),-0.173,0.468 (inactive),-0.376 (inactive),-0.451 (inactive),-0.481 (inactive),2.39,-1.36 (inactive),-0.497 (inactive),0.864

# Source: PubChem BioAssay
